# According to PubChem BioAssay AID1159580 (chemical genetic matrix, 2015):
# In all, about 5,500 compounds went through this assay and about 2,000 (36%) were called active. Roughly 18% stayed inconclusive and do not appear here. The list shows a part of the results. A number with no mark means an inactive call. Cut-off read from the data, not from the text of the source: active = normalized growth mostly below about 0.91 (no sharp cut-off); inconclusive = no clear call, values can overlap the other calls; inactive = mostly above about 0.92.
# Assay: chemical genetic growth profiling, strain panel (AID 1159580);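 note: tested at 20 µM; growth read once vehicle control cultures reached saturation at 30 °C; 1 = growth at the plate median or of vehicle wells; lower values mean less growth of the strain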
# Conditions: growth OD
compound,measurement,setting,value
CCCCCCCCCCCCC[N+](C)(C)Cc1ccccc1,normalized growth,"S. cerevisiae deletion strains, locus YJR075W, strain HOC1, active compounds read low",0.0621 (active)
same,normalized growth,"S. cerevisiae deletion strains, locus YKL009W, strain mrt4, active compounds read low",0.102 (active)
same,normalized growth,"S. cerevisiae deletion strains, locus YKL068W, active compounds read low",0.0707 (active)
same,normalized growth,"S. cerevisiae deletion strains, locus YKL085W, strain MDH1 (second series), active compounds read low",0.0622 (active)
same,normalized growth,"S. cerevisiae deletion strains, locus YKL085W, strain MDH1, active compounds read low",0.0622 (active)
same,normalized growth,"S. cerevisiae deletion strains, locus YKL160W, strain elf1, active compounds read low",0.0609 (active)
same,normalized growth,"S. cerevisiae deletion strains, locus YKL190W, strain CNB1, active compounds read low",0.0462 (active)
same,normalized growth,"S. cerevisiae deletion strains, locus YKR001C, strain vps1, active compounds read low",0.0665 (active)
same,normalized growth,"S. cerevisiae deletion strains, locus YKR026C, strain gcn3, active compounds read low",0.0645 (active)
same,normalized growth,"S. cerevisiae deletion strains, locus YKR091W, strain srl3, active compounds read low",0.0591 (active)
same,normalized growth,"S. cerevisiae deletion strains, locus YLL001W, strain dnm1, active compounds read low",0.0643 (active)
same,normalized growth,"S. cerevisiae deletion strains, locus YLL026W, active compounds read low",0.0581 (active)
same,normalized growth,"S. cerevisiae deletion strains, locus YLL041C, strain sdh2, active compounds read low",0.0534 (active)
same,normalized growth,"S. cerevisiae deletion strains, locus YLR027C, strain aat2, active compounds read low",0.0632 (active)
same,normalized growth,"S. cerevisiae deletion strains, locus YLR039C, strain RIC1, active compounds read low",0.0768 (active)
same,normalized growth,"S. cerevisiae deletion strains, locus YLR058C, strain SHM2, active compounds read low",0.0468 (active)
same,normalized growth,"S. cerevisiae deletion strains, locus YLR102C, strain apc9, active compounds read low",0.0591 (active)
same,normalized growth,"S. cerevisiae deletion strains, locus YLR113W, strain HOG1, active compounds read low",0.115 (active)
same,normalized growth,"S. cerevisiae deletion strains, locus YLR221C, strain rsa3, active compounds read low",0.0601 (active)
same,normalized growth,"S. cerevisiae deletion strains, locus YLR258W, strain gsy2, active compounds read low",0.0594 (active)
same,normalized growth,"S. cerevisiae deletion strains, locus YLR262C, strain YPT6 (second series), active compounds read low",0.0813 (active)
same,normalized growth,"S. cerevisiae deletion strains, locus YLR262C, strain YPT6, active compounds read low",0.0988 (active)
same,normalized growth,"S. cerevisiae deletion strains, locus YLR268W, strain sec22, active compounds read low",0.0715 (active)
same,normalized growth,"S. cerevisiae deletion strains, locus YLR320W, strain mms22, active compounds read low",0.0747 (active)
same,normalized growth,"S. cerevisiae deletion strains, locus YLR330W, strain CHS5, active compounds read low",0.0507 (active)
same,normalized growth,"S. cerevisiae deletion strains, locus YLR342W, strain FKS1 (second series), active compounds read low",0.0621 (active)
same,normalized growth,"S. cerevisiae deletion strains, locus YLR342W, strain FKS1, active compounds read low",0.0644 (active)
same,normalized growth,"S. cerevisiae deletion strains, locus YLR357W, strain rsc2, active compounds read low",0.114 (active)
same,normalized growth,"S. cerevisiae deletion strains, locus YLR370C, strain arc18, active compounds read low",0.0615 (active)
same,normalized growth,"S. cerevisiae deletion strains, locus YLR371W, strain rom2, active compounds read low",0.0625 (active)
same,normalized growth,"S. cerevisiae deletion strains, locus YLR384C, strain iki3, active compounds read low",0.0574 (active)
same,normalized growth,"S. cerevisiae deletion strains, locus YLR418C, strain cdc73, active compounds read low",0.0973 (active)
same,normalized growth,"S. cerevisiae deletion strains, locus YML016C, strain PPZ1, active compounds read low",0.0455 (active)
same,normalized growth,"S. cerevisiae deletion strains, locus YML032C, strain rad52, active compounds read low",0.0731 (active)
same,normalized growth,"S. cerevisiae deletion strains, locus YML120C, strain ndi1, active compounds read low",0.0563 (active)
same,normalized growth,"S. cerevisiae deletion strains, locus YML124C, strain tub3, active compounds read low",0.0618 (active)
same,normalized growth,"S. cerevisiae deletion strains, locus YMR058W, strain fet3, active compounds read low",0.064 (active)
same,normalized growth,"S. cerevisiae deletion strains, locus YMR078C, strain ctf18, active compounds read low",0.0768 (active)
same,normalized growth,"S. cerevisiae deletion strains, locus YMR125W, strain sto1, active compounds read low",0.0739 (active)
same,normalized growth,"S. cerevisiae deletion strains, locus YMR129W, active compounds read low",0.0593 (active)
same,normalized growth,"S. cerevisiae deletion strains, locus YMR205C, strain PFK2, active compounds read low",0.0873 (active)
same,normalized growth,"S. cerevisiae deletion strains, locus YMR223W, strain ubp8, active compounds read low",0.0651 (active)
same,normalized growth,"S. cerevisiae deletion strains, locus YMR231W, strain pep5, active compounds read low",0.0683 (active)
same,normalized growth,"S. cerevisiae deletion strains, locus YMR307W, strain GAS1, active compounds read low",0.11 (active)
same,normalized growth,"S. cerevisiae deletion strains, locus YNL067W, strain RPL9B, active compounds read low",0.0494 (active)
same,normalized growth,"S. cerevisiae deletion strains, locus YNL071W, strain lat1, active compounds read low",0.0572 (active)
same,normalized growth,"S. cerevisiae deletion strains, locus YNL128W, strain TEP1, active compounds read low",0.0628 (active)
same,normalized growth,"S. cerevisiae deletion strains, locus YNL153C, strain GIM3, active compounds read low",0.0486 (active)
same,normalized growth,"S. cerevisiae deletion strains, locus YNL183C, strain NPR1, active compounds read low",-0.00105 (active)
same,normalized growth,"S. cerevisiae deletion strains, locus YNL209W, strain ssb2, active compounds read low",0.0596 (active)
same,normalized growth,"S. cerevisiae deletion strains, locus YNL233W, strain BNI4, active compounds read low",0.0559 (active)
same,normalized growth,"S. cerevisiae deletion strains, locus YNL248C, strain rpa49, active compounds read low",0.0866 (active)
same,normalized growth,"S. cerevisiae deletion strains, locus YNL250W, strain rad50, active compounds read low",0.107 (active)
same,normalized growth,"S. cerevisiae deletion strains, locus YNL271C, strain bni1, active compounds read low",0.0664 (active)
same,normalized growth,"S. cerevisiae deletion strains, locus YNL298W, strain CLA4, active compounds read low",0.0607 (active)
same,normalized growth,"S. cerevisiae deletion strains, locus YNL307C, strain MCK1, active compounds read low",0.0673 (active)
same,normalized growth,"S. cerevisiae deletion strains, locus YNL322C, strain KRE1 (second series), active compounds read low",0.0716 (active)
same,normalized growth,"S. cerevisiae deletion strains, locus YNR049C, strain mso1, active compounds read low",0.0569 (active)
same,normalized growth,"S. cerevisiae deletion strains, locus YNR052C, strain pop2, active compounds read low",0.0607 (active)
same,normalized growth,"S. cerevisiae deletion strains, locus YOL006C, strain TOP1, active compounds read low",0.101 (active)
same,normalized growth,"S. cerevisiae deletion strains, locus YOL012C, strain htz1",0.22
same,normalized growth,"S. cerevisiae deletion strains, locus YOL147C, strain pex11, active compounds read low",0.0664 (active)
same,normalized growth,"S. cerevisiae deletion strains, locus YOR001W, strain rrp6, active compounds read low",0.0665 (active)
same,normalized growth,"S. cerevisiae deletion strains, locus YOR061W, strain CKA2, active compounds read low",0.0452 (active)
same,normalized growth,"S. cerevisiae deletion strains, locus YOR069W, strain VPS5, active compounds read low",0.0467 (active)
same,normalized growth,"S. cerevisiae deletion strains, locus YOR070C, strain gyp1, active compounds read low",0.0668 (active)
same,normalized growth,"S. cerevisiae deletion strains, locus YOR080W, strain dia2, active compounds read low",0.0657 (active)
same,normalized growth,"S. cerevisiae deletion strains, locus YOR083W, strain WHI5, active compounds read low",0.0673 (active)
same,normalized growth,"S. cerevisiae deletion strains, locus YOR106W, strain vam3, active compounds read low",0.0651 (active)
same,normalized growth,"S. cerevisiae deletion strains, locus YOR136W, strain idh2, active compounds read low",0.0728 (active)
same,normalized growth,"S. cerevisiae deletion strains, locus YOR144C, strain elg1, active compounds read low",0.0629 (active)
same,normalized growth,"S. cerevisiae deletion strains, locus YOR184W, strain ser1, active compounds read low",0.0779 (active)
same,normalized growth,"S. cerevisiae deletion strains, locus YOR231W, strain MKK1, active compounds read low",0.103 (active)
same,normalized growth,"S. cerevisiae deletion strains, locus YOR265W, strain rbl2, active compounds read low",0.0552 (active)
same,normalized growth,"S. cerevisiae deletion strains, locus YOR270C, strain vph1, active compounds read low",0.0971 (active)
same,normalized growth,"S. cerevisiae deletion strains, locus YOR290C, strain snf2, active compounds read low",0.0603 (active)
same,normalized growth,"S. cerevisiae deletion strains, locus YOR316C, strain cot1, active compounds read low",0.0576 (active)
same,normalized growth,"S. cerevisiae deletion strains, locus YPL051W, strain arl3, active compounds read low",0.0609 (active)
same,normalized growth,"S. cerevisiae deletion strains, locus YPL055C, strain LGE1, active compounds read low",0.0695 (active)
same,normalized growth,"S. cerevisiae deletion strains, locus YPL078C, strain atp4, active compounds read low",0.0642 (active)
same,normalized growth,"S. cerevisiae deletion strains, locus YPL106C, strain sse1, active compounds read low",0.0953 (active)
same,normalized growth,"S. cerevisiae deletion strains, locus YPL240C, strain hsp82, active compounds read low",0.0558 (active)
same,normalized growth,"S. cerevisiae deletion strains, locus YPL256C, strain CLN2, active compounds read low",0.111 (active)
same,normalized growth,"S. cerevisiae deletion strains, locus YPR119W, strain clb2, active compounds read low",0.0637 (active)
same,normalized growth,"S. cerevisiae deletion strains, locus YPR141C, strain kar3, active compounds read low",0.0734 (active)
same,normalized growth,"S. cerevisiae deletion strains, locus YPR163C, strain tif3, active compounds read low",0.0705 (active)
same,normalized growth,"S. cerevisiae deletion strains, locus YPR167C, strain met16, active compounds read low",0.063 (active)
same,normalized growth,"S. cerevisiae deletion strains, strain wtn01, active compounds read low",0.067 (active)
same,normalized growth,"S. cerevisiae strains, strain wild type, active compounds read low",0.0467 (active)
